Assay outcomes from PubChem BioAssay.
Sampled rows, rich in hits. Any-hit rate of the full collection: about 4.1%.
pCIP destab: p/CIP-EGFP fusion destabilizers, primary screen, fluorescence, F442A cells; Q05BA5; 16 h; decrease of EGFP signal, % at 10 µM; 0.01% of 290,000 active; AID 1984, 2009;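 active = EGFP signal decrease of at least 30% at 10 µM or well 3 SD below plate mean, unless failing retest; inactive = the rest, including hits failing retest or dose response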
GRIN3A LBD mod: binders of NR3A ligand-binding domain, primary screen, biophysical, differential scanning fluorimetry, uHTS. Glutamate receptor ionotropic, NMDA 3A (GRIN3A) ligand-binding domain. NR3A LBD differential scanning fluorimetry, Tm shift; 0% = protein alone, 100% = glycine-bound protein. Tm shift relative to glycine control, % at 25 µM. 2.5% of 340,000 active. AID 1259313, 2017;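 active = melting temperature shift of at least 10% of the positive control shift, at one fixed dose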
FAS-TE inh: FAS thioesterase domain inhibitors, primary screen, biochemical, fluorescence intensity, uHTS; Fatty acid synthase (Homo sapiens), P49327; 0.67% of 360,000 active; inhibition, % at 15 µM; recombinant FAS-TE, OMFH fluorogenic substrate, fluorescence endpoint;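 active = compounds whose normalised, plate-corrected inhibition of enzyme fluorescence in the single-dose primary screen is 50% or more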;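 note: 0% = DMSO with enzyme and 100% = substrate without enzyme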
MPTP block: mitochondrial permeability transition pore inhibitors, primary screen, biochemical, isolated mouse mitochondria, absorbance | Ca2+ swelling absorbance, 30 min | inhibition, % at 10 µM | 1.4% of 360,000 active | AID 602449, 2012;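 active = inhibition of 50% or more, scaled per plate between neutral and stimulator controls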;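 note: 0% = DMSO wells given calcium and 100% = 1 mM EGTA wells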
MIN6 prolif: inducers of MIN6 beta-cell proliferation, primary screen, ATP luminescence, uHTS; MIN6 cells proliferation, ATPlite luminescence, 48 h; cells starved in 0.2% serum; 100% = growth in 10% serum; proliferation, % at 10 µM; 0.29% of 330,000 active; AID 2380, 2010;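 active = compounds whose signal lies at least 3.5 SD above the mean of all wells on their plate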;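 note: 0% = DMSO-treated cells in low-serum medium and 100% = 10% serum control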
* hit, by the source's call.

Results for Cc1ccc(S(=O)(=O)NCC(=O)OCC(=O)N2N=C(c3ccc(Cl)cc3)CC2c2ccco2)cc1C (stereo unspecified) ?
pCIP destab: 3; GRIN3A LBD mod: 31*; FAS-TE inh: 27; MPTP block: 0; MIN6 prolif: 0

Results for Cc1cc(Cl)ccc1Oc1ccc(C(N)=O)cc1[N+](=O)[O-] ?
pCIP destab: 6; GRIN3A LBD mod: 2; FAS-TE inh: -1; MPTP block: 1; MIN6 prolif: -1

Results for COc1ccccc1NC(=O)C12CC3CC(C1)CC(c1ccc(C)cc1)(C3)C2 ?
pCIP destab: -4; GRIN3A LBD mod: -4; FAS-TE inh: 24; MPTP block: 3; MIN6 prolif: -5

How did O=C(/C=C/Nc1cccc(F)c1)c1ccco1 do in these assays?
pCIP destab: 1; GRIN3A LBD mod: 28*; FAS-TE inh: 2; MPTP block: 1; MIN6 prolif: -2

How did CCOC(=O)C(=O)Nc1nnc(SCc2ccc(F)cc2)s1 do in these assays?
pCIP destab: 3; GRIN3A LBD mod: 22*; FAS-TE inh: -11; MPTP block: 4; MIN6 prolif: -1

How did Cc1cccc(Cn2c(N3CCN(C)CC3)nc3c2c(=O)n(C)c(=O)n3C)c1 do in these assays?
pCIP destab: -11; GRIN3A LBD mod: -2; FAS-TE inh: -1; MPTP block: -2; MIN6 prolif: -2

What do the screens show for `COc1ccc(-c2cc(NC(C)=O)c3ncc(-c4ccccc4)n3c2)c(OC)c1`?
FAS-TE inh: 19; MPTP block: -1

What do the screens show for `O=C(CCN1C(=O)C2CC=C(Cl)CC2C1=O)Nc1ccccc1O` (stereo unspecified)?
pCIP destab: 3; GRIN3A LBD mod: 11*; FAS-TE inh: -14; MPTP block: -3; MIN6 prolif: -3

What do the screens show for `CCOc1ccc(C(=O)Nc2ccc(Cl)cn2)cc1Cl`?
pCIP destab: 12; GRIN3A LBD mod: 25*; FAS-TE inh: 18; MPTP block: 1; MIN6 prolif: -3

How did O=C(O)c1cc(NC(=O)c2ccc(Cl)c([N+](=O)[O-])c2)cc(C(=O)O)c1 do in these assays?
pCIP destab: -7; GRIN3A LBD mod: 0; FAS-TE inh: -3; MPTP block: 0; MIN6 prolif: -2

Results for Cc1ccccc1-c1n[nH]nc1C1=CC(=O)CC(C)(C)C1 ?
FAS-TE inh: -16; MPTP block: 0

What do the screens show for `CC1CCN(CCOc2cccc(Br)c2)CC1`?
pCIP destab: 0; GRIN3A LBD mod: 11*; FAS-TE inh: -7; MPTP block: 0; MIN6 prolif: 0

What do the screens show for `COCCCN=Cc1c(C)[nH]n(-c2ccc(Br)c(C)c2)c1=O`?
pCIP destab: -1; GRIN3A LBD mod: 66*; FAS-TE inh: 1; MPTP block: 1; MIN6 prolif: 0

Results for Cc1cccc2cc(CN(Cc3cccs3)C3(c4nnnn4C4CCCC4)CCCC3)c(=O)[nH]c12 ?
pCIP destab: 9; GRIN3A LBD mod: 11*; FAS-TE inh: 31; MPTP block: 0; MIN6 prolif: -2

Results for COc1cccc(/C=N/NC(=O)c2ccc(-c3ccccc3)cc2)c1O ?
pCIP destab: 3; GRIN3A LBD mod: 26*; FAS-TE inh: -1; MPTP block: 6; MIN6 prolif: -3

How did Cc1c(C(=O)NC(=S)Nc2ccc(NC(=O)c3cccs3)cc2)cccc1[N+](=O)[O-] do in these assays?
GRIN3A LBD mod: 11*; FAS-TE inh: 24; MPTP block: 0; MIN6 prolif: -4

What do the screens show for `CCOC(=O)C1=CCC(c2cc3ccc(OC)cc3n2C(=O)OC(C)(C)C)NC1` (stereo unspecified)?
MPTP block: 1

How did CC(=O)c1cccc(NC(=O)c2ccoc2C)c1 do in these assays?
pCIP destab: 4; GRIN3A LBD mod: -1; FAS-TE inh: -1; MPTP block: 0; MIN6 prolif: -1

What do the screens show for `CC(=O)Nc1ccc(NC(=O)c2cc(=O)c3cc(C)c(C)cc3o2)cc1`?
pCIP destab: -12; GRIN3A LBD mod: 12*; FAS-TE inh: -7; MPTP block: 3; MIN6 prolif: -2

How did CC(/C=C/c1ccccc1F)=N\NC(=O)c1cccc(F)c1 do in these assays?
pCIP destab: 4; GRIN3A LBD mod: 22*; FAS-TE inh: -3; MPTP block: -2; MIN6 prolif: -2

Results for O=C(CSc1ccc(-c2nc3ccccc3[nH]2)cn1)Nc1ccc(S(=O)(=O)N2CCCC2)cc1 ?
pCIP destab: -15; GRIN3A LBD mod: 29*; FAS-TE inh: 22; MPTP block: -4; MIN6 prolif: -3
